Assay results as given in ChEMBL document CHEMBL1961873, “Compounds: GSK PKIS; Assays: Nanosyn kinase panel” (2012).

Tests used:
[1] = target: Ribosomal protein S6 kinase alpha-6 (Homo sapiens) (UniProt Q9UK32); details: at 1 µM;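 note: each value is a mean inhibition of RSK4 from a GSK PKIS panel screen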
[2] = target: T1, Serine/threonine-protein kinase Sgk1 (Homo sapiens) (UniProt O00141); details: at 0.1 µM
T1 sequence (whole entry): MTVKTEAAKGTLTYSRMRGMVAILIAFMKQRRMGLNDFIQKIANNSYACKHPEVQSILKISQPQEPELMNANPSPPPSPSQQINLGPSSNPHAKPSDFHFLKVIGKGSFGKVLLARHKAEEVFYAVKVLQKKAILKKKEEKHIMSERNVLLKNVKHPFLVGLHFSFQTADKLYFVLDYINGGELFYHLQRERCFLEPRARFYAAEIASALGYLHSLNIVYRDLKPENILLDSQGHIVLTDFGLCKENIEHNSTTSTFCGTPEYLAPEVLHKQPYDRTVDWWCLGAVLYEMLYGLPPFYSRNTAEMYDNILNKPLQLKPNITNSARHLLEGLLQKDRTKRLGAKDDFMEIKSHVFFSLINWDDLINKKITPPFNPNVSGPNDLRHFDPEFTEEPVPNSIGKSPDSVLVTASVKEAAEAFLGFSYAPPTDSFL

[3] = target: T1, Serine/threonine-protein kinase Sgk1 (Homo sapiens); details: at 1 µM
[4] = target: T2, Serine/threonine-protein kinase Sgk2 (Homo sapiens) (UniProt Q9HBY8); details: at 0.1 µM
T2 sequence (whole entry): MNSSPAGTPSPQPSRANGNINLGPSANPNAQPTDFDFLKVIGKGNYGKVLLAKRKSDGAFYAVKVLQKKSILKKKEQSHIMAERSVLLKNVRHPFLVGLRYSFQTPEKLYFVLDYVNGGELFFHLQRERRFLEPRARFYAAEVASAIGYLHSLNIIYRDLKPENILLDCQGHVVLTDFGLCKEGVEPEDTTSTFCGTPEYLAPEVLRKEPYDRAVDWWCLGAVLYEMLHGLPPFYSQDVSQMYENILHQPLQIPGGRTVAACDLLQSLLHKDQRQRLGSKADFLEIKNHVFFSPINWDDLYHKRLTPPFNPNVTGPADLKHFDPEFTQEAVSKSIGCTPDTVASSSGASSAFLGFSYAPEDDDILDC

[5] = target: T2, Serine/threonine-protein kinase Sgk2 (Homo sapiens); details: at 1 µM
[6] = target: T3, Serine/threonine-protein kinase Sgk3 (Homo sapiens) (UniProt Q96BR1); details: at 0.1 µM
T3 sequence (whole entry): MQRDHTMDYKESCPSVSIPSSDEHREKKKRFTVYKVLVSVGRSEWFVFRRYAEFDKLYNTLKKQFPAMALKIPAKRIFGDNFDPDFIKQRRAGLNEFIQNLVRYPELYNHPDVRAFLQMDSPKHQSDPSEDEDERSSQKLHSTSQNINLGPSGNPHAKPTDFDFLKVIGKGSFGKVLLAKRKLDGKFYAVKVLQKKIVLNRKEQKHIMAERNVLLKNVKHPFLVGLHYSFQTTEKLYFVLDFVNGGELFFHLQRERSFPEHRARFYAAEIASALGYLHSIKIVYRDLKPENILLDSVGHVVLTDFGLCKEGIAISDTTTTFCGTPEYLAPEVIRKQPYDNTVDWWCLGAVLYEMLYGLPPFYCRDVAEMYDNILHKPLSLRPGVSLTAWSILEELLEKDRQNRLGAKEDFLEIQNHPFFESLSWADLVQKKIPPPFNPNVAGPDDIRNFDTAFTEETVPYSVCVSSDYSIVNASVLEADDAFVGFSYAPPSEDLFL

[7] = target: T3, Serine/threonine-protein kinase Sgk3 (Homo sapiens); details: at 1 µM
[8] = target: 5'-AMP-activated protein kinase catalytic subunit alpha-1 (Homo sapiens) (UniProt Q13131); details: at 0.1 µM
[9] = target: 5'-AMP-activated protein kinase catalytic subunit alpha-1 (Homo sapiens) (UniProt Q13131); details: at 1 µM
[10] = target: 5'-AMP-activated protein kinase catalytic subunit alpha-2 (Homo sapiens) (UniProt P54646); details: at 0.1 µM
[11] = target: 5'-AMP-activated protein kinase catalytic subunit alpha-2 (Homo sapiens) (UniProt P54646); details: at 1 µM
[12] = target: T4, NUAK family SNF1-like kinase 1 (Homo sapiens) (UniProt O60285); details: at 0.1 µM
T4 sequence (whole entry): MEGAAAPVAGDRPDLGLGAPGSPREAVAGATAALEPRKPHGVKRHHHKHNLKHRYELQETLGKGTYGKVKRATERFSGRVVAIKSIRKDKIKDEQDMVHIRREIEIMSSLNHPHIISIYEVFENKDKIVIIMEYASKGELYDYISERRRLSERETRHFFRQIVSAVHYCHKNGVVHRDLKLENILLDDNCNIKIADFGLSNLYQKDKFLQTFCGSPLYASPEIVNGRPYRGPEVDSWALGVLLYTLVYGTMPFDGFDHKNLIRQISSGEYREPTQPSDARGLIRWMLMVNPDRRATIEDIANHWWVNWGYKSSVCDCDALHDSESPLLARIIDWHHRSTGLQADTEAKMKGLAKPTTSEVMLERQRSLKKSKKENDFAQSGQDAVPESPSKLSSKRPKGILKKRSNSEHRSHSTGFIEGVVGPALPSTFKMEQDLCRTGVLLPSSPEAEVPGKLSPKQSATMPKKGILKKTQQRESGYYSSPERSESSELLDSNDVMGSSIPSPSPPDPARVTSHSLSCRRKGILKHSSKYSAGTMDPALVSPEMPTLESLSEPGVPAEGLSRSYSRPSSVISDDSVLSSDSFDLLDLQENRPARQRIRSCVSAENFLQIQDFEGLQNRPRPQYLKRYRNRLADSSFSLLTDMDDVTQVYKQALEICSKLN

[13] = target: T4, NUAK family SNF1-like kinase 1 (Homo sapiens); details: at 1 µM
[14] = target: T5, Serine/threonine-protein kinase BRSK1 (Homo sapiens) (UniProt Q8TDC3); details: at 0.1 µM
T5 sequence (whole entry): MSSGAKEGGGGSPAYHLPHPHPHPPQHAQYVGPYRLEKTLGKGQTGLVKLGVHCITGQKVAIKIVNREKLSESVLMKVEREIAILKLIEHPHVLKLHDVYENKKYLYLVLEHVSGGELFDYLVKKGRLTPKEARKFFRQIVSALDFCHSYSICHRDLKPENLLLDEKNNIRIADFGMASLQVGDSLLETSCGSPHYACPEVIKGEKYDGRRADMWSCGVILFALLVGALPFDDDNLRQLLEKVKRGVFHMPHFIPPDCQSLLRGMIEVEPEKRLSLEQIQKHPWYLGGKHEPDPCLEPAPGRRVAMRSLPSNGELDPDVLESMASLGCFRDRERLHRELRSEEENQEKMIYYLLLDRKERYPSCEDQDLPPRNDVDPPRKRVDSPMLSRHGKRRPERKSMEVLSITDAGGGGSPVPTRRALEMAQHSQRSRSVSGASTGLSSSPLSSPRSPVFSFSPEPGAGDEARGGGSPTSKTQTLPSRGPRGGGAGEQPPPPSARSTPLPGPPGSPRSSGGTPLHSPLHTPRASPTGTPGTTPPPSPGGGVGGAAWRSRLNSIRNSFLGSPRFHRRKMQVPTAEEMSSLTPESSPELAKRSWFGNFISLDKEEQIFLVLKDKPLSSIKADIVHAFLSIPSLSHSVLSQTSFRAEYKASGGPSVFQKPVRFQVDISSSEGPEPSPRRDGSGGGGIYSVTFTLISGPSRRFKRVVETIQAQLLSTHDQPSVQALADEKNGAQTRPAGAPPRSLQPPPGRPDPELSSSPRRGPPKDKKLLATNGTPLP

[15] = target: T5, Serine/threonine-protein kinase BRSK1 (Homo sapiens); details: at 1 µM
[16] = target: T6, Serine/threonine-protein kinase BRSK2 (Homo sapiens) (UniProt Q8IWQ3); details: at 0.1 µM
T6 sequence (whole entry): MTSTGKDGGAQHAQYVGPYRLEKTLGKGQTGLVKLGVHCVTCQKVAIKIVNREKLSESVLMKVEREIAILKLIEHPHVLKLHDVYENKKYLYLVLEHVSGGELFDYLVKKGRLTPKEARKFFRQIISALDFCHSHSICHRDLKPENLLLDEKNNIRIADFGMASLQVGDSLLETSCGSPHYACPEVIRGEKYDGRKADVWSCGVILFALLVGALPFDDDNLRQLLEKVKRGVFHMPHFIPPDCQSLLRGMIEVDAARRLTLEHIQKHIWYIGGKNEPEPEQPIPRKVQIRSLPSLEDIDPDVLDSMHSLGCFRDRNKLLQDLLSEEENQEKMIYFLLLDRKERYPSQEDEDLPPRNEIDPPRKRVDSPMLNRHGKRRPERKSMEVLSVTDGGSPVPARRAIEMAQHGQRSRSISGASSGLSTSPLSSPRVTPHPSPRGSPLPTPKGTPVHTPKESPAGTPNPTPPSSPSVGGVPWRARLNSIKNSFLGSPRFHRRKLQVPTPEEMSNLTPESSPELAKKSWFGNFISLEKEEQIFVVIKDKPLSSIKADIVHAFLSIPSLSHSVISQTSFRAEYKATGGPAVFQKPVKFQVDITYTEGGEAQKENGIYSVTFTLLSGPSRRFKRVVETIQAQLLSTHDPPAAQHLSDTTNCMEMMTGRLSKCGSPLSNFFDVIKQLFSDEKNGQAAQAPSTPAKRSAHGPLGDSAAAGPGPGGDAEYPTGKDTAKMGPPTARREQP

[17] = target: T6, Serine/threonine-protein kinase BRSK2 (Homo sapiens); details: at 1 µM
[18] = target: Calcium/calmodulin-dependent protein kinase type 1D (Homo sapiens) (UniProt Q8IU85); details: at 0.1 µM
[19] = target: Calcium/calmodulin-dependent protein kinase type 1D (Homo sapiens) (UniProt Q8IU85); details: at 1 µM
[20] = target: Calcium/calmodulin-dependent protein kinase type II subunit alpha (Homo sapiens) (UniProt Q9UQM7); details: at 0.1 µM;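 note: reported values are averages (mean inhibition of CAMK2A)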
Calcium/calmodulin-dependent protein kinase type II subunit alpha (Homo sapiens), sequence (Q9UQM7 whole entry): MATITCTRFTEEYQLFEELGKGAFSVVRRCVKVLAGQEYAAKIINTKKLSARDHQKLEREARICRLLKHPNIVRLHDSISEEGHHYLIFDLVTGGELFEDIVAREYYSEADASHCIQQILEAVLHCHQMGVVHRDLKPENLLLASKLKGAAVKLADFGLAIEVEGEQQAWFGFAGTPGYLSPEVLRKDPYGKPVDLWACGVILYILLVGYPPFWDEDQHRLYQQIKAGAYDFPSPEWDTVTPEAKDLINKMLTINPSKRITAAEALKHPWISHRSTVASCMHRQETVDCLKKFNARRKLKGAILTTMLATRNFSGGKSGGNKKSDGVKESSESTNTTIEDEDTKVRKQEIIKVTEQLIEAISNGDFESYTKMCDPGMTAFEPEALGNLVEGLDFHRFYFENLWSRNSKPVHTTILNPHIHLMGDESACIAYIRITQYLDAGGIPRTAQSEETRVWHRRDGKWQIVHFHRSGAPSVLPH

Ribosomal protein S6 kinase alpha-6 (Homo sapiens), sequence (Q9UK32 whole entry): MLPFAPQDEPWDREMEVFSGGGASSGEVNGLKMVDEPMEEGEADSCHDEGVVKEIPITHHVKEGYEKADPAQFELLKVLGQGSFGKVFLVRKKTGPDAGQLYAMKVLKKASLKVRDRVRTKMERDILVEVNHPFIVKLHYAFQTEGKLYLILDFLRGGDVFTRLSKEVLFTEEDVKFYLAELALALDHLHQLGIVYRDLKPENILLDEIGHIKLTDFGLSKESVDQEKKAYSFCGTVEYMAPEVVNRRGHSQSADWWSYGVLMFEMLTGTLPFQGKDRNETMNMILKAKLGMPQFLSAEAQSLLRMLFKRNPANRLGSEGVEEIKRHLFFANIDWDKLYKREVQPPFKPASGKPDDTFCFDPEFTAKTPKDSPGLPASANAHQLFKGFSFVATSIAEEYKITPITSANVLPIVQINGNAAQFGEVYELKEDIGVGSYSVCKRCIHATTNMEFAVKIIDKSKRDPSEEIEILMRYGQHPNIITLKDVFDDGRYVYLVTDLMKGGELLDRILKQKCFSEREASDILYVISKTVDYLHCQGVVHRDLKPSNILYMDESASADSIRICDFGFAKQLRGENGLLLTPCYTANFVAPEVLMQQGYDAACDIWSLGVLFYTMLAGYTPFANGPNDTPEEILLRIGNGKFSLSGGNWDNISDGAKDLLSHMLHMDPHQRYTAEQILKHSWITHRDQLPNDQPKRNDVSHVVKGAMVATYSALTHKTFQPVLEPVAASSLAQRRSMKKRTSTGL
Calcium/calmodulin-dependent protein kinase type 1D (Homo sapiens), sequence (Q8IU85 whole entry, looked up): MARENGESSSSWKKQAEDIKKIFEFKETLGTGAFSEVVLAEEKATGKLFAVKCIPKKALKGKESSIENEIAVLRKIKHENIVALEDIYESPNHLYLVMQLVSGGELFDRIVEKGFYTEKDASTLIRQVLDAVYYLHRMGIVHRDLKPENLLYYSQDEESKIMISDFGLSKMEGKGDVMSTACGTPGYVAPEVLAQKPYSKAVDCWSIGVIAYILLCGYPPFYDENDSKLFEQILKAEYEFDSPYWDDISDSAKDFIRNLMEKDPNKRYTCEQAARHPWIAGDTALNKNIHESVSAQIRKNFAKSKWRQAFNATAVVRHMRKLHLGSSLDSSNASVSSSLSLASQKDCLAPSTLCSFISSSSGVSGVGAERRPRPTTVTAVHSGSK
5'-AMP-activated protein kinase catalytic subunit alpha-1 (Homo sapiens), sequence (Q13131 whole entry, looked up): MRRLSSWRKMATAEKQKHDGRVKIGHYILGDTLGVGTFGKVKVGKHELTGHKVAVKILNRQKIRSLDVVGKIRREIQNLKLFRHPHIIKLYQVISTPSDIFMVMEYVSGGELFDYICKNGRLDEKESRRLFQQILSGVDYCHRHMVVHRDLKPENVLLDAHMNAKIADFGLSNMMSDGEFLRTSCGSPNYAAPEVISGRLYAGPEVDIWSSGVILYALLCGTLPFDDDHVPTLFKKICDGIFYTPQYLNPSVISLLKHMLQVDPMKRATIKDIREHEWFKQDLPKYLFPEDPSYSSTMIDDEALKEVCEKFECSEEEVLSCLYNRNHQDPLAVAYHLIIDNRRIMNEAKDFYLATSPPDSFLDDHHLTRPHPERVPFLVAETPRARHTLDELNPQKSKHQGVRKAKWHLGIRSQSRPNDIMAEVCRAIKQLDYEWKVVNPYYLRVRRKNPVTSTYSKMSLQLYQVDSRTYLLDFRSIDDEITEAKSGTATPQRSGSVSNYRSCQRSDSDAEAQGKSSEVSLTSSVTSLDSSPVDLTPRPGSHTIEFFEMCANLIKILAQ
5'-AMP-activated protein kinase catalytic subunit alpha-2 (Homo sapiens), sequence (P54646 whole entry, looked up): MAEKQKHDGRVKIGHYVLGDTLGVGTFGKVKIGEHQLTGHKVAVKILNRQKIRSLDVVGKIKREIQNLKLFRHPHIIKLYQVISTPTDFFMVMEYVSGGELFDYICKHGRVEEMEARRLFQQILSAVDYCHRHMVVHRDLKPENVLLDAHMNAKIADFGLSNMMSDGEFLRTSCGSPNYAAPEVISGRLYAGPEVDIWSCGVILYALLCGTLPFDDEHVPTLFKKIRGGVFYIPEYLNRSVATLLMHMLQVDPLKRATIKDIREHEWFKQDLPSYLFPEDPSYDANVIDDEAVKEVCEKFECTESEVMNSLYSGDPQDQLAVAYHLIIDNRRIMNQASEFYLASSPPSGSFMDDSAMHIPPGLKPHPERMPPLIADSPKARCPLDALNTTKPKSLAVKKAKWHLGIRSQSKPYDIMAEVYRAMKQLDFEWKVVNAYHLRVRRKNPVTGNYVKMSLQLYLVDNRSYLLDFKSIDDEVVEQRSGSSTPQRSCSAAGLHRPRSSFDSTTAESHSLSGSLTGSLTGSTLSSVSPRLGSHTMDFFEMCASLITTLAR

| Structure (SMILES) | inhibition [1] [%] | inhibition [2] [%] | inhibition [3] [%] | inhibition [4] [%] | inhibition [5] [%] | inhibition [6] [%] | inhibition [7] [%] | inhibition [8] [%] | inhibition [9] [%] | inhibition [10] [%] | inhibition [11] [%] | inhibition [12] [%] | inhibition [13] [%] | inhibition [14] [%] | inhibition [15] [%] | inhibition [16] [%] | inhibition [17] [%] | inhibition [18] [%] | inhibition [19] [%] | inhibition [20] [%] |
| --- | --- | --- | --- | --- | --- | --- | --- | --- | --- | --- | --- | --- | --- | --- | --- | --- | --- | --- | --- | --- |
| c1ccc(-c2n[nH]cc2-c2ccnc(-c3ccc(OCCN4CCOCC4)cc3)c2)nc1 | -0.39 | 5.23 | 3.03 | 3.23 | -0.68 | 3.83 | 4.03 | 0.65 | -0.75 | 6.57 | 4.37 | 5.95 | 7.16 | 8.84 | 6.57 | 6.13 | 4.06 | 2.06 | 3.63 | -0.64 |
| COc1cccc(-n2cnc3c(N/N=C/c4ccncc4)ncnc32)c1 | 1.9 | 1.3 | 4.05 | 1.67 | 2.41 | 3.19 | 3.83 | 1.05 | 3.79 | -1.1 | 1.47 | 2.39 | 22.3 | -0.01 | 4.34 | -0.23 | 6.3 | 0.54 | -0.39 | 0.58 |
| COc1cc(Nc2ncc3c(C)nc(-c4cccc(Oc5ccccc5)c4)n3n2)cc(OC)c1OC | 13.2 | 2.08 | -0.71 | 1.09 | -2.63 | 0.96 | -0.95 | 1.87 | 13 | 0.57 | 7.86 | 4.33 | 26.4 | 1.68 | 2.44 | 0.74 | 3.26 | 1.34 | 3.48 | 3.17 |
| COc1cccc(/C=N/Nc2ncnc3c2cnn3-c2cccc(OC)c2)c1 | 1.54 | 1.88 | 1.38 | 1.32 | 2.15 | 2.71 | 2.43 | 1.52 | 2.74 | 5.39 | 2.83 | 1.95 | 3.7 | 0.47 | -0.97 | 1.04 | 2.41 | -0.14 | 0.89 | 0.99 |
